Molecules are shown by their SMILES. Compounds without any hit were thinned out: in the full panel of roughly 83,000, 20% have a hit.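 Values shown are percent growth following 48 h exposure of cells in 96-well plates to a single concentration of compound; below 10 was considered active.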 Active and inactive are the calls of the source.

This assay deals with SK-MEL-28 melanoma. In words: NCI-60 one-dose screen, 48 h (100 = growth as untreated, 0 = no growth, -100 = all killed). The settings on record: 10 µM unless noted. As for the experimental part: Growth inhibition of the SK-MEL-28 human tumor cell line is measured as a screen for anti-cancer activity. Cells are grown in 96 well plates and exposed to the test compound for 48 hours. Compounds are tested at a single concentration, which is 10^-5 M for most compounds. The reported endpoint is percent growth (GI% or GIPRCNT), where numbers from 0 - 100% represent growth inhibition, and numbers from -100% - 0 represent cell death. For example, a value of 40 represents 60% growth inhibition. A value of 0 means no net growth occurred over the course of the experiment. A value of -40 indicates 40% of cells at the beginning of the experiment died by the end of the experiment. A value of -100 means all cells are dead at the end of the experiment.
NCI-60 Human Tumor Cell Lines Screen was performed using the standard one-dose NCI protocol, which is described in more detail at https://dtp.cancer.gov/discovery_development/nci-60/default.htm.
Compounds with GIPRCNT values below 10 were considered active. Activity score was based on GIPRCNT using the following formula: […]
Score is 0 for GIPRCNT values of 100 or above, 50 for GIPRCNT values of 0, and 100 for GIPRCNT values of -100.
Consider `Cc1nc2ccccc2c(/C=C/c2ccc(Cl)cc2)c1C(=O)/C=C/c1ccc(C(F)(F)F)cc1`, for which the growth is -69.7% (active).

On to `COc1cc(C(=O)c2cnc(-c3c[nH]c4cccc(C)c34)[nH]2)cc(OC)c1OC`, for which the growth is 59.3% (inactive).

In the case of `N[C@@H](Cc1ccccc1)[C@@H](O)C(=O)NCc1ccc(F)cc1`, the growth is 108% (inactive).

For `COC(=O)C(Cc1ccccc1)NC(=O)NC(=O)NC(=O)CI` (stereo not given), the growth is 51.8% (inactive).

For the compound `CCCCCCNC(=O)Oc1ccc(/C(=C(\C)c2ccc(Cl)cc2)c2ccc(OCCN3CCCCC3)cc2)cc1`, the growth was 29.4% (inactive).

`COc1ccc(-c2cnc3ccccc3n2)cc1`: the growth is 104% (inactive).

With `NCCCNc1nc2ccccc2c2c(=O)c3cc(F)cc(F)c3sc12`, the growth is -87.1% (active).

For the compound `Cc1oc2nc[nH]c(=O)c2c1C(=O)/C=C/c1ccc(Br)cc1`, the growth is 23.9% (inactive).

Take `NCCCNc1nc2ccccc2c2c(=O)c3cc(OC(F)(F)F)ccc3sc12`: the growth is 84.7% (inactive).

In the case of `Cc1nc2ccccc2c(/C=C/c2ccc(Cl)cc2)c1C(=O)/C=C/c1cccs1`, the growth is 95.7% (inactive).

For `O=c1n(Cc2ccc3ccccc3c2)ccn1Cc1ccc2ccccc2c1`, the growth is 94.3% (inactive).

For the compound `Cc1cc(-c2cc(C)c(N)cc2C)c(C)cc1N`, the growth was 89.3% (inactive).

With `CSc1nc2ccc(C)cc2cc1/C=N/O`, the growth is 101% (inactive).

In the case of `Cc1nn(-c2ccccc2)c(-n2ccnc2)c1/C=N/Nc1nc(-c2ccc(F)cc2)cs1`, the growth was 97.6% (inactive).

`Cc1nc2ccccc2c(/C=C/c2ccccc2)c1C(=O)/C=C/c1ccc(C(F)(F)F)cc1`: the growth was -67% (active).

As to `CC(=O)OC[C@H]1OC(Sc2sc(C(=O)c3ccc(C)cc3)c(N)c2-c2nc3ccccc3s2)[C@H](OC(C)=O)[C@@H](OC(C)=O)[C@@H]1OC(C)=O` (stereo not given in full), the growth is 76.4% (inactive).

Consider `O=c1c2cc(F)ccc2sc2c(NCCO)nc3ccccc3c12`, for which the growth was 126% (inactive).

For the compound `CN(C)CCN1CCN(c2ncccc2C2Nc3ccccc3-n3cccc32)CC1` (stereo not given), the growth is 105% (inactive).

`CCOC(=O)c1cnn2c3ccccc3n(S(=O)(=O)c3ccc(OC)cc3)c12`: the growth was 57.9% (inactive).

For `O=c1ccc(N=Nc2ccccc2)ccc1Cl`, the growth was 92.5% (inactive).

As to `Cc1ccc(NC2=C(Cl)C(=O)c3nc(C)ccc3C2=O)cc1`, the growth was -79% (active).

On to `Cc1ccc(-c2nc(N3CCN(C(=O)Nc4ccc(Cl)c(C(F)(F)F)c4)CC3)c3ccccc3n2)cc1`, for which the growth is 89.2% (inactive).

Take `CN1CCN(c2ccc(-c3cnc4c(-c5csc6ccccc56)cnn4c3)cc2)CC1`: the growth was -7.59% (active).

As for `COc1ccc(/C=C(/C#N)n2nnc3cccc(F)c32)cc1`, the growth is 48.1% (inactive).

On to `COc1ccc(-c2conc2-c2ccccc2)cc1`, for which the growth is 55.3% (inactive).

`Cc1cccc(OCC(O)CN2CCN(c3ccc(Cl)cc3)CC2)c1` (stereo not given): the growth is 100% (inactive).

With `COc1cc(/C=C/C(=O)/C=C/c2cc(OC)c3c(c2OC)OCO3)c(OC)c2c1OCO2`, the growth is 55.6% (inactive).

`COc1ccc(/C=N/Nc2cc(=O)[nH]c3ccc(C)cc23)cc1`: the growth is 101% (inactive).

For `COC(=O)c1ccc2[nH]c(O)c(C(=Nc3ccc(N(C)C(=O)CN4CCN(C)CC4)cc3)c3ccccc3)c2c1`, the growth was 29.3% (inactive).

In the case of `COc1cc(/C=C/c2c(C(C)=O)c(C)nc3ccccc23)cc(OC)c1OC`, the growth is 53.9% (inactive).

On to `CN1CCN(Cc2ccc(NC(=O)c3cncc(C#Cc4cnccc4C#N)c3)cc2C(F)(F)F)CC1`, for which the growth was 30.1% (inactive).

Regarding `CCCCCCCCCCCCCCCCCCOc1ccc(CC(=O)OCC[N+]2(C)CCCCC2)cc1`, the growth was 106% (inactive).

As to `COc1ccc(S(=O)(=O)n2c3ccccc3n3ncc(-c4nnc(C)o4)c23)cc1`, the growth is 65.3% (inactive).

In the case of `OC(COc1ccccc1Cl)CN1CCN(c2cccc(Cl)c2)CC1` (stereo not given), the growth is 107% (inactive).

Consider `COc1nc2ccccc2cc1-c1nc2c(cnn2-c2ccc(Br)cc2)c(=O)[nH]1`, for which the growth is 43.4% (inactive).

With `COc1ccc(C(=O)N=Nc2c(O)n(C)c3ccccc23)cc1`, the growth is 107% (inactive).

Turning to `COc1ccc(-c2nn(C(=O)c3cc(OC)c(OC)c(OC)c3)c3cc(N)ccc23)cc1`, the growth was 45.1% (inactive).

Consider `COc1cc2cc(Oc3ccc(NC(=O)Nc4ccc(Cl)c(Cl)c4)cc3)c(C)nc2cc1OCCN1CCOCC1`, for which the growth is 101% (inactive).

For the compound `NC1=NC(c2cccc(Br)c2)c2sc3ccc(Cl)cc3c2N1` (stereo not given), the growth is 118% (inactive).

For the compound `COc1ccc(-c2[nH]c3ccc(OC)cc3c2/C=C(\C#N)S(=O)(=O)c2ccccc2)cc1`, the growth is 43.2% (inactive).

The record behind these values is PubChem BioAssay (NCI).
